Assay outcomes deposited in PubChem BioAssay by several laboratories.
The full list was thinned out, with hits kept by preference.
Cav3 T inh – Cav3.2 calcium influx blockers – cell-based, Fluo-4 calcium fluorescence, FDSS, MLSMR library, primary screen; Cav3.2-expressing cells; stronger effect = lower value; B-score at 10 µM; hit rate 4% among 100,000; AID 449739, 2010;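 active = single-dose well whose peak fluorescence ratio is a statistical outlier from its plate by either plate-standardised score or position-corrected B-score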
E coli WT exp – growth inhibitors of wild-type E. coli, primary screen, strain BW25113, expanded library, OD600 | AID 710, 2007 | OD600 absorbance | hit rate 0.15% among 98,000 | growth inhibition, % at 100 µM;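 active = growth inhibition above about 50% at one test dose, limit read from the data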;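 also: growth measured after 20 h incubation at 37 °C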
Mac1 fbg enh – enhancers of CD11b/CD18 adhesion to fibrinogen, primary screen, K562 cells, luminescence; hit rate 0.07% among 93,000; activation, % at 10 µM; Integrin beta-2 (Homo sapiens) + Integrin alpha-M (Homo sapiens), P05107+P11215; ATPlite luminescence;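 active = 10 µM primary screen giving 50% or more activity, confirmed by 40% or more on retest at that dose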
CD11b adhes inh – inhibitors of CD11b/CD18 adhesion to fibrinogen, primary screen, K562 cells, luminescence; Integrin beta-2 (Homo sapiens) + Integrin alpha-M (Homo sapiens), P05107+P11215; ATPlite luminescence; Mn2+ added to activate the integrin; inhibition, % at 10 µM; hit rate 0.54% among 93,000;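 active = primary inhibition of 50% or more at 10 µM, then 40% or more on retest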
Numbers stand for hits.

How did O=C(COc1ccc(Cl)cc1)NC1=NN(c2ccccc2)C(=O)C1 do in these assays?
Mac1 fbg enh: inactive; CD11b adhes inh: inactive

Results for CCOc1ccc(N2CC(C(=O)Nc3ccccc3OC)CC2=O)cc1 (centres undefined) ?
Cav3 T inh: -5.09; E coli WT exp: inactive

What do the screens show for `CCSc1nnc(NC(=O)CSc2nccn2-c2cc(C)cc(C)c2)s1`?
Cav3 T inh: inactive; E coli WT exp: inactive; Mac1 fbg enh: inactive; CD11b adhes inh: inactive

What do the screens show for `COc1ccc(NC(=O)C2CCN(c3cc(C)nc(-c4ccccc4)n3)CC2)cc1`?
Cav3 T inh: -5.94; E coli WT exp: inactive; Mac1 fbg enh: inactive; CD11b adhes inh: inactive

What do the screens show for `O=C(C1CC1)N1CCc2cc(S(=O)(=O)NCC3COc4ccccc4O3)ccc21` (centres undefined)?
Cav3 T inh: inactive; E coli WT exp: inactive

How did Cc1ccccc1NC(=O)C1(NC(=O)c2cccc(N3C(=O)CSC3c3ccccc3)c2)CCCCC1 (centres undefined) do in these assays?
Cav3 T inh: -10; E coli WT exp: inactive; Mac1 fbg enh: inactive; CD11b adhes inh: inactive

How did Cc1ccc(Cl)cc1N1CCN(C(=O)C2CCN(c3nnc(-n4cccc4)s3)CC2)CC1 do in these assays?
Cav3 T inh: -8.22; E coli WT exp: inactive; Mac1 fbg enh: inactive; CD11b adhes inh: inactive

How did COc1cccc(N2CC(C(=O)Nc3ccc(C(=O)OC(C)C)cc3)CC2=O)c1 (centres undefined) do in these assays?
Cav3 T inh: -4.56; E coli WT exp: inactive; Mac1 fbg enh: inactive; CD11b adhes inh: inactive

What do the screens show for `C#Cc1ccc([C@H]2C=C(C(=O)NC3CC3)O[C@@H](OCC)[C@@H]2CCCO)cc1`?
Cav3 T inh: inactive

How did CC1(C)CC(=O)c2cc(C(=O)NCc3ccco3)c(=O)n(-c3ccccc3)c2C1 do in these assays?
Cav3 T inh: 4.1; E coli WT exp: inactive; Mac1 fbg enh: inactive; CD11b adhes inh: inactive

What do the screens show for `CCn1c(C)nc2cc(-c3nc4n(n3)Cc3ccccc3-4)ccc21`?
Cav3 T inh: inactive; E coli WT exp: inactive; Mac1 fbg enh: inactive; CD11b adhes inh: 98

What do the screens show for `CCSc1nnc(NC(=O)CSc2nccn2-c2cccc(C)c2C)s1`?
Cav3 T inh: -7.1; E coli WT exp: inactive; Mac1 fbg enh: inactive; CD11b adhes inh: inactive

Results for CCOc1ccccc1N1CCN(C(=S)NCc2ccco2)CC1 ?
Mac1 fbg enh: inactive; CD11b adhes inh: inactive

What do the screens show for `O=C(/C=C/c1ccc(Cl)cc1)N1CCN(c2ncccn2)CC1`?
Cav3 T inh: inactive; E coli WT exp: inactive; Mac1 fbg enh: inactive; CD11b adhes inh: inactive

Results for O=C(NCc1ccco1)c1cc(C(=O)C2CC2)c[nH]1 ?
Cav3 T inh: inactive; E coli WT exp: inactive

What do the screens show for `CCCC(=O)N1CCN(c2ccc([N+](=O)[O-])c(NC(C)c3ccccc3)c2)CC1` (centres undefined)?
Cav3 T inh: -6.3; E coli WT exp: inactive; Mac1 fbg enh: inactive; CD11b adhes inh: inactive

Results for CCCc1c(-c2ccc(O)cc2)nn(-c2ccc(O)cc2)c1-c1ccc(O)cc1 ?
Cav3 T inh: inactive

What do the screens show for `CC1CCc2c(sc(NS(=O)(=O)c3ccccc3)c2C(=O)OC(C)C)C1` (centres undefined)?
Cav3 T inh: -5.1

How did N/C(Cc1ccc([N+](=O)[O-])cc1)=N\OC(=O)C(c1ccccc1)c1ccccc1 do in these assays?
Cav3 T inh: -3.38; E coli WT exp: inactive; Mac1 fbg enh: inactive; CD11b adhes inh: inactive

What do the screens show for `CCCN(CCC)C(=O)CSc1nc2ccccc2c(=O)n1C1CCCC1`?
Cav3 T inh: -5.6; E coli WT exp: inactive; Mac1 fbg enh: inactive; CD11b adhes inh: inactive

What do the screens show for `COc1ccc(N2CCN(c3c(S(=O)(=O)c4ccccc4)cnc4ccc(OC)cc34)CC2)cc1`?
Mac1 fbg enh: inactive; CD11b adhes inh: inactive

What do the screens show for `CN1CCN(C(=O)c2cc3c(n(-c4ccccc4)c2=O)CC(C)(C)CC3=O)CC1`?
Cav3 T inh: inactive; E coli WT exp: inactive; Mac1 fbg enh: inactive; CD11b adhes inh: inactive

How did CCOC(=O)c1c(NC(=O)CCc2ccc(CC)o2)sc(C)c1C do in these assays?
Cav3 T inh: -4.5; E coli WT exp: inactive; Mac1 fbg enh: inactive; CD11b adhes inh: inactive

What do the screens show for `COc1ccc2c(c1)C1CC(C)(NC(=O)C1S(=O)(=O)c1ccc(F)cc1)O2` (centres undefined)?
Mac1 fbg enh: inactive; CD11b adhes inh: inactive

How did CC(NC(=O)c1cccc(Cn2cc([N+](=O)[O-])cn2)c1)c1ccc(C(C)(C)C)cc1 (centres undefined) do in these assays?
Cav3 T inh: -4.3; E coli WT exp: inactive; Mac1 fbg enh: inactive; CD11b adhes inh: inactive

How did COc1ccc(NC(=O)CSc2nnc(Cc3cccn3C)n2-c2ccc(F)cc2)cc1OC do in these assays?
Cav3 T inh: inactive; E coli WT exp: inactive; Mac1 fbg enh: inactive; CD11b adhes inh: inactive

How did Cc1nnc(SCC(=O)Nc2ccccc2NC(=O)CSc2nnc(C)s2)s1 do in these assays?
Cav3 T inh: inactive; E coli WT exp: inactive; Mac1 fbg enh: inactive; CD11b adhes inh: inactive

What do the screens show for `O=C(NCC1CCCO1)C1CC1(c1ccccc1)c1ccccc1` (centres undefined)?
Mac1 fbg enh: inactive; CD11b adhes inh: inactive

What do the screens show for `CCOC(=O)c1c(CN2CCC(C)CC2)oc2ccc(OC)cc12`?
Cav3 T inh: -4.16; E coli WT exp: inactive; Mac1 fbg enh: inactive; CD11b adhes inh: inactive

What do the screens show for `CCCSc1nc(SCC(=O)NCc2ccccc2)c2c3c(sc2n1)COC(C)(CC)C3` (centres undefined)?
Cav3 T inh: inactive; E coli WT exp: inactive

What do the screens show for `O=C(CSc1nnc(Cn2nnc3ccccc32)o1)N(Cc1ccc(F)cc1)c1ccccc1`?
Cav3 T inh: inactive; E coli WT exp: inactive; Mac1 fbg enh: inactive; CD11b adhes inh: 102.1

What do the screens show for `CCCCCCOC(=O)C(C#N)c1nc2ccccc2nc1N1CCCCC1` (centres undefined)?
Cav3 T inh: -5.3; E coli WT exp: inactive; Mac1 fbg enh: inactive; CD11b adhes inh: inactive

What do the screens show for `COc1cc(/C=N/Nc2cccc(C)c2)ccc1OC(=O)c1ccco1`?
Mac1 fbg enh: inactive; CD11b adhes inh: inactive

How did C=C(C)Cn1c(-c2ccc(OC)cc2)nc2ccccc21 do in these assays?
Cav3 T inh: -5; E coli WT exp: inactive; Mac1 fbg enh: inactive; CD11b adhes inh: inactive

How did COc1ccc(SCC(=O)c2cc(C)c(OC(=S)N(C)C)c(C)c2)cc1 do in these assays?
Cav3 T inh: -4.5; E coli WT exp: inactive; Mac1 fbg enh: inactive; CD11b adhes inh: inactive

Results for O=C(Cn1cnc2c(nnn2Cc2ccc(Cl)cc2)c1=O)N1CCN(c2ccccc2)CC1 ?
Cav3 T inh: -4.4

How did C#CCOCCOCCOCCNc1nc(N2CCN(C(=O)C([C@@H](C)CC)n3cc(C(N)COC(=O)C(F)(F)F)nn3)CC2)nc(N2CCN(C(=O)C([C@@H](C)CC)n3cc(C(N)CC(C)C)nn3)CC2)n1 (some centres undefined) do in these assays?
Cav3 T inh: inactive

What do the screens show for `COC(=O)CN1C(=O)S/C(=C/c2ccc(N3CCCCC3)o2)C1=O`?
Cav3 T inh: -7.9; E coli WT exp: inactive

Results for Cc1nn(C(C)(C)C)c(OC(=O)c2cccs2)c1Sc1ccccc1 ?
Cav3 T inh: -5.2; E coli WT exp: inactive; Mac1 fbg enh: inactive; CD11b adhes inh: inactive
